9 compounds from PubChem BioAssay (NCI) can be followed below.

About 83,000 compounds went through this panel and 20% of them were active in at least one assay; those are over-represented in the sample as a whole.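 Step 1: grow cells in 96-well plates. Step 2: add test compound at a single concentration. Step 3: incubate 48 h. Step 4: record percent growth.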 A number with no mark means an inactive call. Calls of active or inactive are those of the source. Rule for the calls: active = growth percent below 10; inactive = the rest.

Test systems include SR leukemia; RPMI-8226 leukemia; OVCAR-8 ovarian; OVCAR-5 ovarian; OVCAR-4 ovarian; SK-OV-3 ovarian; OVCAR-3 ovarian; HS 578T breast; NCI/ADR-RES ovarian; T-47D breast; BT-549 breast; MDA-MB-435 melanoma; SW-620 colon; MCF7 breast; HCT-116 colon; HCC-2998 colon; KM12 colon; IGROV1 ovarian.
What all share (test): NCI-60 one-dose screen, 48 h (100 = growth as untreated, 0 = no growth, -100 = all killed)
What all share (conditions): 10 µM unless noted

Regarding `CC1(C)NC2=C(C(Nc3cccnc3)N1)C(c1ccc([N+](=O)[O-])cc1)C(C(=O)c1ccc(N=[N+]=[N-])cc1)O2` (stereo unspecified), the growth in the experiment with SR leukemia is 102%; in the experiment on RPMI-8226 leukemia, 115%; with OVCAR-8 ovarian it was 101%; in the experiment on OVCAR-5 ovarian, 97.6%; with OVCAR-4 ovarian it was 117%; in the experiment with SK-OV-3 ovarian, 108%. Moreover, the growth was 110% in the experiment with OVCAR-3 ovarian; 102% in the experiment on HS 578T breast; 109% with NCI/ADR-RES ovarian; 102% with T-47D breast; 99.7% with BT-549 breast; 105% in the experiment on MDA-MB-435 melanoma. In addition, the growth is 104% with SW-620 colon; 97.5% in the experiment on MCF7 breast; 104% in the experiment on HCT-116 colon; 110% in the experiment on HCC-2998 colon; 105% in the experiment with KM12 colon.

Regarding `CC1(n2nnnc2N2CCCN(c3ncccc3N)CC2)CCC1`, the growth is 79.1% with SR leukemia; 104% with RPMI-8226 leukemia; 102% with OVCAR-8 ovarian; 98.7% with OVCAR-5 ovarian; 97.2% with OVCAR-4 ovarian; 99.7% in the experiment with IGROV1 ovarian. Moreover, the growth in the experiment with OVCAR-3 ovarian was 106%; in the experiment on HS 578T breast, 97.5%; with NCI/ADR-RES ovarian, 103%; in the experiment with T-47D breast, 101%; in the experiment on BT-549 breast, 99.4%; with MDA-MB-435 melanoma, 99.5%. The growth with SW-620 colon was 104%; with MCF7 breast, 95.5%; in the experiment with HCT-116 colon, 84.1%; with HCC-2998 colon, 108%; in the experiment on KM12 colon, 102%.

Take `COC(=O)CCCCCn1c2ccccc2c2c3c(c4c5ccccc5[nH]c4c21)C(=O)N(O)C3=O`: the growth in the experiment on SR leukemia is 11.3%; with RPMI-8226 leukemia, 22.4%; with OVCAR-8 ovarian, 31.2%; with OVCAR-5 ovarian, 86.6%; in the experiment with OVCAR-4 ovarian it was 57.5%; in the experiment with SK-OV-3 ovarian it was 70.2%. The growth with OVCAR-3 ovarian is 33.2%; with HS 578T breast, 84.5%; in the experiment on NCI/ADR-RES ovarian, 23.1%; in the experiment with T-47D breast, 21.6%; in the experiment on BT-549 breast, 59%; with MDA-MB-435 melanoma it was 71.2%. Further, the growth is 48.7% with SW-620 colon; 13.1% in the experiment on MCF7 breast; 28.4% with HCT-116 colon; 55.4% with HCC-2998 colon; 46.5% in the experiment on KM12 colon.

Take `COc1cc2ncnc(Nc3ccc(OCc4cccc(F)c4)c(Cl)c3)c2cc1NC(=O)C1CCCC1`: the growth with SR leukemia is 91%; with RPMI-8226 leukemia, 89.9%; in the experiment with OVCAR-8 ovarian it was 76.9%; in the experiment on OVCAR-5 ovarian, 88.9%; in the experiment on OVCAR-4 ovarian, 100%; in the experiment on SK-OV-3 ovarian, 13%. Also, the growth in the experiment on OVCAR-3 ovarian was 77.9%; in the experiment with HS 578T breast, 91.8%; in the experiment on T-47D breast, 24.9%; in the experiment with BT-549 breast it was 103%; in the experiment on MDA-MB-435 melanoma, 89.4%; in the experiment with SW-620 colon, 98.4%. Besides, the growth was 84.4% in the experiment with MCF7 breast, 83.4% in the experiment with HCT-116 colon, 103% in the experiment with HCC-2998 colon and 94.9% in the experiment on KM12 colon.

For the compound `CNC(=O)c1cc(Oc2ccc3nc(NC(=O)Nc4ccc(Cl)cc4)sc3c2)ccn1`, the growth with SR leukemia was 42.7%; in the experiment on RPMI-8226 leukemia it was 81.7%; in the experiment with OVCAR-8 ovarian, 57.2%; in the experiment on OVCAR-5 ovarian it was 92.3%; in the experiment with OVCAR-4 ovarian, 13%; in the experiment with IGROV1 ovarian, 83.6%. Besides, the growth with OVCAR-3 ovarian is 48.8%; in the experiment on HS 578T breast, 30.1%; with NCI/ADR-RES ovarian, 83.6%; with T-47D breast, 44%; in the experiment with BT-549 breast it was 102%; with MDA-MB-435 melanoma, 64.1%. Besides, the growth in the experiment on SW-620 colon was 101%; in the experiment with MCF7 breast, 69.5%; in the experiment on HCT-116 colon, 47.3%; with HCC-2998 colon, 86.5%; with KM12 colon it was 70%.

Consider `NC(N)=N/N=C/c1ccc(-c2ccc(-c3ccc(Cl)cn3)s2)cc1`, for which the growth is 11.6% with SR leukemia; 38.4% in the experiment with RPMI-8226 leukemia; 99.3% in the experiment with OVCAR-8 ovarian; 107% with OVCAR-5 ovarian; 99.3% in the experiment with OVCAR-4 ovarian; 91.1% in the experiment with IGROV1 ovarian. For the same compound, the growth is 85.9% in the experiment with OVCAR-3 ovarian; 92.3% in the experiment on HS 578T breast; 50.8% with NCI/ADR-RES ovarian; 91.2% in the experiment with T-47D breast; 98.8% with BT-549 breast; 98.5% in the experiment with MDA-MB-435 melanoma. Moreover, the growth was 2.46% (active) with SW-620 colon; 42.8% in the experiment with MCF7 breast; 50.2% in the experiment with HCT-116 colon; 98.4% in the experiment on HCC-2998 colon; 14.8% in the experiment with KM12 colon.

Turning to `Cc1ccc(S(=O)(=O)Nc2ccc(-c3cc(-c4cccc(F)c4)c(C#N)c(=O)[nH]3)cc2)cc1`, the growth was 54.9% with SR leukemia; 19.4% with RPMI-8226 leukemia; 80.1% in the experiment with OVCAR-8 ovarian; 99.9% with OVCAR-5 ovarian; 67% in the experiment on OVCAR-4 ovarian; 73.1% in the experiment with IGROV1 ovarian. Further, the growth in the experiment with OVCAR-3 ovarian was 82.6%; in the experiment with HS 578T breast it was 89.7%; in the experiment on NCI/ADR-RES ovarian, 90.7%; with T-47D breast it was 41.9%; with BT-549 breast, 74.7%; with MDA-MB-435 melanoma it was 96.3%. Moreover, the growth is 73.5% in the experiment on SW-620 colon; 16.9% with MCF7 breast; 8.61% (active) in the experiment on HCT-116 colon; 104% in the experiment on HCC-2998 colon; 72.9% with KM12 colon.

As to `Cc1ccc(S(=O)(=O)Nc2ccc(-c3cc(-c4cccc(F)c4)c(C#N)c(N)n3)cc2)cc1`, the growth in the experiment on SR leukemia was 8.01% (active); in the experiment on RPMI-8226 leukemia, -3.27% (active); in the experiment with OVCAR-8 ovarian it was 7.02% (active); in the experiment with OVCAR-5 ovarian, 45.5%; with OVCAR-4 ovarian, -63.4% (active); in the experiment with IGROV1 ovarian, -66.3% (active). Besides, the growth with OVCAR-3 ovarian was -79.4% (active); in the experiment with HS 578T breast, 31.4%; in the experiment on NCI/ADR-RES ovarian, 41%; in the experiment with T-47D breast, -27.2% (active); in the experiment with BT-549 breast it was 7.45% (active); in the experiment with MDA-MB-435 melanoma, 19.6%. The growth in the experiment with SW-620 colon was -31.7% (active); with MCF7 breast, 11.3%; in the experiment on HCT-116 colon, -73.2% (active); with HCC-2998 colon it was 39.7%; with KM12 colon it was 46.7%.

For `C/C(=N\Nc1ccc2ccccc2n1)c1ccccn1`, the growth with SR leukemia was 6.18% (active); with RPMI-8226 leukemia, 1.84% (active); in the experiment with OVCAR-8 ovarian it was 6.43% (active); with OVCAR-5 ovarian, 24%; with OVCAR-4 ovarian, 21.2%; with SK-OV-3 ovarian, 24.7%. For the same compound, the growth was 8.54% (active) in the experiment on OVCAR-3 ovarian; 49% with HS 578T breast; 19.8% with T-47D breast; 20.3% in the experiment on BT-549 breast; 3.21% (active) in the experiment on MDA-MB-435 melanoma; 10.3% in the experiment on SW-620 colon. Moreover, the growth in the experiment on MCF7 breast was 8.28% (active); with HCT-116 colon it was -12% (active); with HCC-2998 colon, 18.1%; in the experiment on KM12 colon, 6.76% (active).
